# Laboratory results: the supplement of paper PMC6279402
# Structures can show the parent of a compound that is named as a salt. ± gives the standard deviation of the averaged measurements.
# Tested on: A549
# Experiment: relative viability (normalised to negative control = 1, bortezomib = 0) (fraction); higher = less cytotoxic
# Settings: inflammatory serum-free RHB-A with cytokines + LPS, 5 d + 24 h CellTiter-Blue
# [1] = compound 30 nM, GSK126 pretreatment: 5 uM GSK126
# [2] = compound 30 nM, GSK126 pretreatment: none (vehicle)
# [3] = compound 300 nM, GSK126 pretreatment: 5 uM GSK126
# [4] = compound 300 nM, GSK126 pretreatment: none (vehicle)
SMILES,relative viability [1],relative viability [2],relative viability [3],relative viability [4]
COc1cccc(-c2cc(=O)c3ccccc3o2)c1N,0.734 ± 0.07,0.794 ± 0.057,0.726 ± 0.19,0.825 ± 0.078
COc1cc(OC)c(/C=C/S(=O)(=O)Cc2ccc(OC)c(NCC(=O)O)c2)c(OC)c1,0.4 ± 0.058,0.303 ± 0.018,0.352 ± 0.015,0.245 ± 0.035
CC(C)c1cnn2c(NCc3ccccc3)cc(NCCCCCCN)nc12 [BS-181 hydrochloride],0.804 ± 0.083,0.821 ± 0.11,0.853 ± 0.063,0.895 ± 0.049
Cc1ccc(NC(=O)c2ccc(CN3CCN(C)CC3)cc2)cc1Nc1nc(-c2cccnc2)cs1 [Masitinib(AB1010)],0.802 ± 0.1,0.761 ± 0.1,0.841 ± 0.11,0.979 ± 0.091
O=C(Nc1cccc(Cl)c1)Nc1ncc(CCNc2ncnc3ccsc23)s1 [SNS-314 Mesylate],0.763 ± 0.13,0.639 ± 0.054,0.689 ± 0.16,0.505 ± 0.1
CCN(CC)CCNC(=O)c1c(C)[nH]c(/C=C2\C(=O)Nc3ccc(F)cc32)c1C [Sunitinib; Sunitinib Malate; Sunitinib (free base)],0.842 ± 0.03,0.832 ± 0.046,0.896 ± 0.067,0.939 ± 0.097
O=C(Nc1c[nH]nc1-c1nc2ccc(CN3CCOCC3)cc2[nH]1)NC1CC1,0.71 ± 0.039,0.663 ± 0.021,0.336 ± 0.034,0.279 ± 0.077
CC(C)Cn1cnc2c(N)nc3ccccc3c21 [Imiquimod],0.8017 ± 0.004,0.794 ± 0.058,0.863 ± 0.059,0.911 ± 0.019
CCCCCOC(=O)Nc1nc(=O)n([C@@H]2O[C@H](C)[C@@H](O)[C@H]2O)cc1F [Capecitabine],0.858 ± 0.12,0.867 ± 0.12,0.892 ± 0.14,0.965 ± 0.12
O=C(NOCC1CC1)c1ccc(F)c(F)c1Nc1ccc(I)cc1Cl,0.441 ± 0.038,0.55 ± 0.088,0.256 ± 0.014,0.312 ± 0.033
CCN(CCO)CCCOc1ccc2c(Nc3cc(CC(=O)Nc4cccc(F)c4)[nH]n3)ncnc2c1 [AZD1152-HQPA(Barasertib)],0.73 ± 0.079,0.714 ± 0.031,0.813 ± 0.13,0.696 ± 0.037
CC(=O)O[C@]1(C(C)=O)CC[C@H]2[C@@H]3C=C(C)C4=CC(=O)CC[C@]4(C)[C@H]3CC[C@@]21C [Megestrol acetate],1.35 ± 0.04,1.21 ± 0.14,1.48 ± 0.078,1.55 ± 0.085
COc1cccc2cc(-c3nc(C4CCC(C(=O)O)CC4)n4ncnc(N)c34)[nH]c12 (centres undefined),0.815 ± 0.016,0.797 ± 0.045,0.588 ± 0.07,0.718 ± 0.055
O=C1CCC(N2C(=O)c3ccccc3C2=O)C(=O)N1 (centres undefined),0.862 ± 0.17,0.862 ± 0.13,0.865 ± 0.06,0.87 ± 0.034
c1ccc2c(-c3cnn4cc(-c5ccc(N6CCNCC6)cc5)cnc34)ccnc2c1,1.01 ± 0.16,0.961 ± 0.15,1.1 ± 0.067,1.13 ± 0.093
CN(C)Cc1cccc(N=C(c2ccccc2)c2c(O)[nH]c3cc(C(=O)N(C)C)ccc23)c1,0.839 ± 0.14,0.864 ± 0.16,0.954 ± 0.16,1.04 ± 0.16
C=CC(=O)Nc1cc2c(Nc3ccc(F)c(Cl)c3)ncnc2cc1OCCCN1CCOCC1 [CI-1033(Canertinib)],0.602 ± 0.014,0.595 ± 0.017,0.483 ± 0.028,0.502 ± 0.028
CC(=O)Nc1nc(C)c(-c2ccc(Cl)c(S(=O)(=O)NCCO)c2)s1,0.61 ± 0.047,0.678 ± 0.015,0.487 ± 0.16,0.712 ± 0.052
O=C(O)c1ccc2c(c1)nc(Nc1cccc(Cl)c1)c1ccncc12,0.707 ± 0.14,0.761 ± 0.04,0.728 ± 0.11,0.839 ± 0.12

SMILES,relative viability [1],relative viability [2],relative viability [3],relative viability [4]
C=CC(=O)Nc1cccc(Sc2nc(Nc3ccc(N4CCN(C)CC4)cc3)ncc2Cl)c1,0.859 ± 0.1,0.815 ± 0.085,0.475 ± 0.1,0.477 ± 0.083
CCN(CC)CCCC(C)Nc1c2ccc(Cl)cc2nc2ccc(OC)cc12 (centres undefined),0.836 ± 0.066,0.847 ± 0.051,1.02 ± 0.091,1.02 ± 0.11
Cc1ccc(NC(=O)c2ccc(CN3CCN(C)CC3)cc2)cc1Nc1nccc(-c2cccnc2)n1,0.902 ± 0.12,0.867 ± 0.096,0.976 ± 0.13,1 ± 0.093
CS(=O)(=O)N1CCN(Cc2cc3nc(-c4cccc5[nH]ncc45)nc(N4CCOCC4)c3s2)CC1,0.716 ± 0.093,0.719 ± 0.062,0.339 ± 0.066,0.411 ± 0.017
Cc1ccc(-n2nc(C(C)(C)C)cc2NC(=O)Nc2ccc(OCCN3CCOCC3)c3ccccc23)cc1,1.13 ± 0.13,0.937 ± 0.18,1.32 ± 0.064,1.13 ± 0.23
O=C(NOCC(O)CO)c1cc(Br)c(F)c(F)c1Nc1ccc(I)cc1F (centres undefined),0.407 ± 0.025,0.492 ± 0.087,0.193 ± 0.019,0.276 ± 0.0045
O=C(c1ccc(/C=C/c2n[nH]c3ccccc23)cc1)N1CCNCC1,0.843 ± 0.022,0.862 ± 0.046,0.957 ± 0.065,1.04 ± 0.091
Nc1nc2[nH]cc(CCc3ccc(C(=O)N[C@@H](CCC(=O)O)C(=O)O)cc3)c2c(=O)[nH]1 [Pemetrexed; Pemetrexed Disodium],0.89 ± 0.07,0.88 ± 0.078,0.829 ± 0.1,0.879 ± 0.095
COC(=O)c1ccc2c(C(=Nc3ccc(N(C)C(=O)CN4CCN(C)CC4)cc3)c3ccccc3)c(O)[nH]c2c1 [BIBF1120(Vargatef)],0.825 ± 0.044,0.812 ± 0.16,0.844 ± 0.13,1.01 ± 0.18
CNC(=O)c1ccccc1Sc1ccc2c(/C=C/c3ccccn3)n[nH]c2c1,0.898 ± 0.013,0.875 ± 0.039,0.835 ± 0.13,0.891 ± 0.063
O=C(CCCCCCC(=O)Nc1ccccc1)NO [Vorinostat; SAHA],0.83 ± 0.15,0.868 ± 0.073,0.891 ± 0.17,1 ± 0.19
CCCS(=O)(=O)Nc1ccc(F)c(C(=O)c2c[nH]c3ncc(-c4ccc(Cl)cc4)cc23)c1F [vemurafenib],0.86 ± 0.082,0.848 ± 0.071,1 ± 0.051,1.02 ± 0.061
COc1ccc(-c2ccc3c(N4CCOC[C@@H]4C)nc(N4CCOC[C@@H]4C)nc3n2)cc1CO,0.392 ± 0.011,0.396 ± 0.016,0.191 ± 0.054,0.197 ± 0.015
CNNCc1ccc(C(=O)NC(C)C)cc1 [Procarbazine hydrochloride; Procarbazine],0.962 ± 0.15,0.915 ± 0.14,0.997 ± 0.12,0.967 ± 0.06
Cn1cc(C2=C(c3ccc(Cl)cc3Cl)C(=O)NC2=O)c2ccccc21,0.787 ± 0.042,0.778 ± 0.046,0.695 ± 0.079,0.802 ± 0.05
O=c1[nH]cc(F)c(=O)[nH]1 [5-Fluorouracil; Fluorouracil],0.96 ± 0.07,0.911 ± 0.063,0.865 ± 0.13,0.924 ± 0.026
Cc1cc(Nc2nc(N[C@@H](C)c3ncc(F)cn3)ncc2Cl)[nH]n1,0.912 ± 0.1,0.872 ± 0.08,1.15 ± 0.076,1.13 ± 0.017
CC(C)(C)Cn1c(N)nc2ccc(-c3[nH]c(C(C)(C)C)nc3-c3ccc(F)cc3)nc21,1.11 ± 0.14,0.933 ± 0.21,1.25 ± 0.16,1.15 ± 0.18
Nc1ncn([C@@H]2O[C@H](CO)[C@@H](O)[C@H]2O)c(=O)n1 [Azacitidine; 5-azacytidine],0.841 ± 0.27,0.854 ± 0.13,0.903 ± 0.15,0.996 ± 0.13

SMILES,relative viability [1],relative viability [2],relative viability [3],relative viability [4]
Cc1cn(-c2cc(NC(=O)c3ccc(C)c(Nc4nccc(-c5cccnc5)n4)c3)cc(C(F)(F)F)c2)cn1 [Nilotinib],1.02 ± 0.13,0.993 ± 0.089,1.14 ± 0.17,1.07 ± 0.069
CO[C@@]12[C@H](COC(N)=O)C3=C(C(=O)C(C)=C(N)C3=O)N1C[C@@H]1N[C@@H]12 [Mitomycin; Mitomycin C],0.827 ± 0.16,0.845 ± 0.092,0.58 ± 0.1,0.47 ± 0.05
Cc1cnc(-c2cnc(NCCNc3ccc(C#N)cn3)nc2-c2ccc(Cl)cc2Cl)[nH]1,0.847 ± 0.064,0.834 ± 0.016,0.788 ± 0.059,0.732 ± 0.097
CC(=O)O[C@H]1C(=O)[C@@]2(C)[C@H]([C@H](OC(=O)c3ccccc3)[C@]3(O)C[C@H](OC(=O)[C@H](O)[C@@H](NC(=O)c4ccccc4)c4ccccc4)C(C)=C1C3(C)C)[C@]1(OC(C)=O)CO[C@@H]1C[C@@H]2O [Paclitaxel; Taxol],0.391 ± 0.044,0.242 ± 0.009,0.368 ± 0.077,0.301 ± 0.048
CCc1cccc(CC)c1NC(=O)N1Cc2[nH]nc(NC(=O)c3ccc(N4CCN(C)CC4)cc3)c2C1,0.891 ± 0.14,0.91 ± 0.12,0.701 ± 0.13,0.557 ± 0.075
CCS(=O)(=O)Nc1ccc2[nH]c(O)c(C(=Nc3ccc(CN4CCCCC4)cc3)c3ccccc3)c2c1 [Hesperadin],0.652 ± 0.13,0.598 ± 0.063,0.336 ± 0.019,0.331 ± 0.022
Cn1c(Nc2ccc(C(F)(F)F)cc2)nc2cc(Oc3ccnc(-c4ncc(C(F)(F)F)[nH]4)c3)ccc21,0.826 ± 0.12,0.699 ± 0.17,0.427 ± 0.11,0.347 ± 0.037
N#Cc1ccc(C(c2ccc(C#N)cc2)n2cncn2)cc1 [Letrozole],0.756 ± 0.011,0.7993 ± 0.0055,0.832 ± 0.063,0.932 ± 0.037
NCC(=O)CCC(=O)O [Aminolevulinic acid hydrochloride; Aminolevulinic acid],1.08 ± 0.17,0.985 ± 0.1,1.05 ± 0.12,0.981 ± 0.053
CC[C@]1(O)C[C@@H]2CN(CCc3c([nH]c4ccccc34)[C@@](C(=O)OC)(c3cc4c(cc3OC)N(C)[C@H]3[C@@](O)(C(=O)OC)[C@H](OC(C)=O)[C@]5(CC)C=CCN6CC[C@]43[C@@H]65)C2)C1 [Vinblastine sulfate salt; Vinblastine sulfate],0.447 ± 0.011,0.286 ± 0.039,0.277 ± 0.024,0.255 ± 0.022
O=C(Nc1ccc(OC(F)(F)F)cc1)c1sccc1NCc1ccnc2ccccc12,1.07 ± 0.025,1.05 ± 0.035,1.15 ± 0.16,1.2 ± 0.036
COc1nc(N)nc2c1ncn2[C@@H]1O[C@H](CO)[C@@H](O)[C@@H]1O [Nelarabine],0.838 ± 0.12,0.875 ± 0.13,0.96 ± 0.16,0.956 ± 0.14
Fc1cc(-c2cccc3ncc(-c4cnn(C5CCNCC5)c4)nc23)cc(F)c1CN1CCOCC1,0.927 ± 0.076,0.889 ± 0.13,1.11 ± 0.12,1.05 ± 0.15
C=CC(=O)Nc1cccc(Oc2nc(Nc3ccc(N4CCN(C)CC4)cc3)ncc2Cl)c1,0.802 ± 0.067,0.82 ± 0.095,0.132 ± 0.07,0.0677 ± 0.014
CS(=O)(=O)CCNCc1ccc(-c2ccc3ncnc(Nc4ccc(OCc5cccc(F)c5)c(Cl)c4)c3c2)o1 [Lapatinib ditosylate; Lapatinib; Lapatinib Ditosylate],0.811 ± 0.091,0.826 ± 0.083,0.594 ± 0.11,0.562 ± 0.057
Nc1cc(C(F)(F)F)c(-c2cc(N3CCOCC3)nc(N3CCOCC3)n2)cn1,0.85 ± 0.082,0.771 ± 0.058,0.664 ± 0.064,0.751 ± 0.052
CNC(=O)c1ccc(C)c(-n2c(C)cc(OCc3ccc(F)cc3F)c(Br)c2=O)c1,1.15 ± 0.17,0.936 ± 0.17,1.29 ± 0.13,0.974 ± 0.085
O=C(Cc1ccc(-c2ccc(OCCN3CCOCC3)cc2)cn1)NCc1ccccc1,0.319 ± 0.065,0.211 ± 0.026,0.388 ± 0.049,0.248 ± 0.05
